Sampled rows, rich in hits. Any-hit rate of the full collection: about 2.3%.
Tau fluor counter: counter-screen for tau fibril formation inhibitors | tau K18 P301L Alexa594 fluorescence, heparin fibrillization | Potency, µM (doses to about 57.7 µM), inactives show at the highest dose activity change, negative = decrease | hit rate 0.93% among 280,000; further: potency means the concentration at half of the fitted maximal effect; nearly all actives have a fitted effect of over 55% in size
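Human K18 P301L tau (15 uM unlabeled plus 0.24 uM Alexa 594-labeled, final) in 100 mM sodium acetate pH 7 was mixed with compound and 20 uM heparin and incubated 6 hr at 37 C.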
Tau fibril FP: tau fibrillization inhibition (FP); P10636; K18 P301L tau heparin fibrillization, Alexa594 FP, 6 h; Potency, µM (doses to about 57.7 µM), without a hit: at the top dose activity, negative = inhibition, actives largely listed as inhibitors; hit rate 0.39% among 280,000; further: potency means the concentration at half of the fitted maximal effect; nearly all actives have a fitted effect of over 55% in size
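FP of Alexa 594-tau after heparin (20 uM) induction. Substrate: human K18 P301L, 15 uM unlabeled, 0.24 uM labeled. Buffer 100 mM sodium acetate pH 7. 6 hr, 37 C.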
USP1 inh: inhibitors of human USP1/UAF1 deubiquitinase | recombinant USP1/UAF1, Ub-Rhodamine cleavage fluorescence | Potency, µM (series often up to 57.1 µM), for inactives: at the highest dose activity change, negative = inhibition, usual class: inhibitors | AID 743255 | hit rate 0.23% among 390,000 | O94782; further: potency means the concentration at half of the fitted maximal effect; nearly all actives have a fitted effect of over 60% in size
Target sequence (O94782 whole entry, looked up): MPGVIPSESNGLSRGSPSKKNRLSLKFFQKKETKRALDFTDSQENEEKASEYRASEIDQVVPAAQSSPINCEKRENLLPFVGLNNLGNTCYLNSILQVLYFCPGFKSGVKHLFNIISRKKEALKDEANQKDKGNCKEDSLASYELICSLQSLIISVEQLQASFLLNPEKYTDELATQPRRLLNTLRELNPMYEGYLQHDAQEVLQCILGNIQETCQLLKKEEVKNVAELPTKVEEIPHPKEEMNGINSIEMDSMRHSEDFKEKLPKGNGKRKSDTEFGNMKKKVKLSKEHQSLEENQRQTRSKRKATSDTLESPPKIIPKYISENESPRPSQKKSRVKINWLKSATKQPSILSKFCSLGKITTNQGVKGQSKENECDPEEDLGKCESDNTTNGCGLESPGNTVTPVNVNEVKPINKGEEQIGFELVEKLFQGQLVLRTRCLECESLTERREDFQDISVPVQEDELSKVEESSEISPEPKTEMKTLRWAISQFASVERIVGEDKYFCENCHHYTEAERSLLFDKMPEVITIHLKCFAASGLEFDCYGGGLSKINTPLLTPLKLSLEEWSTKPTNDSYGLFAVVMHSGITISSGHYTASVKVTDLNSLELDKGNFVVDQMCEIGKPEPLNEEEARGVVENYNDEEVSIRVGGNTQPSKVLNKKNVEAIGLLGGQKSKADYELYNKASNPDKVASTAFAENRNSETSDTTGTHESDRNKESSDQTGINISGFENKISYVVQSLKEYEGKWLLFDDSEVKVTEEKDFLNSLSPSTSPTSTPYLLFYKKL
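Step one: compound is pinned into 1nM USP1/UAF1 in HEPES pH 7.8 buffer with TCEP. Step two: 15 min room-temperature incubation. Step three: Ub-Rho (150nM final) starts cleavage, tracked by fluorescence over six one-minute reads.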
Coupling enz: inhibits coupling enzyme system, counter-screen for aldolase hits; activity change, negative = inhibition, % at 58.2 µM, hits read low; coupling enzyme system counterscreen, AmpLite Red fluorescence; hit rate 0.67% among 290,000; in the data active means activity change below about -30%
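Counterscreen lacking aldolase: glyceraldehyde-3-phosphate coupling-enzyme reagent preincubated 10 min at RT with compound (at 57.5 uM final), then substrate/coupling system with AmpLite Red added; fluorescence read at 525/598 nm after 20 min RT.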
Tau ThT inhib: blocks human tau fibril formation measured by thioflavin T | P10636 | recombinant tau K18 P301L, heparin-induced fibrillization, ThT fluorescence | Potency, µM (top dose mostly 57.4 µM), without a hit: top-dose activity, negative = inhibition, hits mostly inhibitors | hit rate 2.1% among 270,000 | AID 1460; further: potency means the concentration at half of the fitted maximal effect; nearly all actives have a fitted effect of over 55% in size
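ThT emission at 510 nm, taken 1 hr after adding 30 uM dye, quantifies aggregates formed when 20 uM heparin acts on human tau K18 P301L for 6 hr at 37 C.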
Active calls of the source: *; ? = inconclusive; / = no result shown; ! = not confirmed by another sample; [ ] = another dose, or the depositor's remark. Unless noted, the call rests on the fitted dose curve; in most records, active means well fitted curve in the direction sought with a large enough effect; inconclusive means small, poorly fitted or top-dose-only effect, or another doubt; inactive means no such curve, though single readings can be large; an effect the other way counts as inactive or inconclusive. On the % scale 0 is the no-effect control and ±100 the full control effect.

SMILES | Tau fluor counter | Tau fibril FP | USP1 inh | Coupling enz | Tau ThT inhib
CS(=O)(=O)Nc1cccc(-c2ccc3ncnc(NCc4cccs4)c3c2)c1 | / | / | / | 3 | /
Cc1nnc(Sc2cc(NCCCO)c([N+](=O)[O-])c3nonc23)s1 | ? | -14% | 14µM* | -36* | 6.3µM*
Cc1nc2ccc(-c3nc4ccc(N)cc4[nH]3)cc2[nH]1 | ? | 5% | -9% | -1 | 16µM*
O=C1c2[nH]nc(-c3ccc(Br)cc3)c2C(c2cccc(O)c2)N1c1ccc(Cl)cc1 (stereo not drawn) | ? | 13µM* | -31% | / | 10%
COc1ccc(N2CC(NC(=O)CCc3ccccc3)CC2=O)cc1OC (stereo not drawn) | 0% | -9% | -23% | / | 1%
O=C(/C=C/c1ccc(Cl)c([N+](=O)[O-])c1)Nc1ccc(N2CCCC2)c(Cl)c1 | ? | 6% | -1% | 2 | 1µM*
CCN(CC)c1ccc(/C=N/NC(=O)c2ccc(O)cc2)cc1 | ? | 16% | / | 1 | 3.2µM*
Oc1c(Cl)cc(Cl)cc1/C=C/c1ccc2cccc(O)c2n1 | ? | 3% | -21% | -8 | ?
Cc1ccc(-n2c(=O)c3ccc(C(=O)NCc4ccccc4Cl)cc3n(Cc3cccc(F)c3)c2=O)cc1 | -6% | -15% | -11% | / | 9%
Cc1ccc(S(=O)(=O)Oc2cccc(/C=N/Nc3ccc(C(=O)O)cc3)c2)cc1 | ? | 7% | -26% | -41* | -23%
CC(N)(Cc1ccc(O)c(O)c1)C(=O)O (stereo not drawn) | ? | ? | / | / | 4µM*
COc1cc(Br)c(C2CC(=O)Nc3cc4c(cc32)OCCO4)cc1OC (stereo not drawn) | -13% | 0% | -18% | / | -4%
Nc1ccc(-c2nc3ccc(-c4nc5ccccc5o4)cc3[nH]2)cc1 | 16µM*[quencher] | 2% | -7% | -2 | 8.9µM*
COc1cccc(OC)c1OCCN(C)C | 1% | 5% | -1% | -34* | -1%
CC(C)(C)NC(=O)NC(=O)COC(=O)c1cccc(NS(=O)(=O)c2ccc(F)c(F)c2)c1 | -23% | 2% | -6% | -3 | -3%
CC(=O)c1ccc2c(c1)C1C=CCC1C(c1ccncc1)N2 (stereo not drawn) | ? | ? | ? | -32* | 14µM*
O=[N+]([O-])c1cccc(-c2nc(-c3cccs3)c(-c3cccs3)[nH]2)c1 | 11µM*[quencher] | 6% | -6% | 1 | ?
Cc1cccc(N2CC(C(=O)Nc3nnc(SCC(=O)Nc4nccs4)s3)CC2=O)c1 (stereo not drawn) | 1% | -3% | -8% | 0 | 0%
Cc1ccc([N+](=O)[O-])cc1NC(=O)c1ccc2c(c1)OCO2 | 0% | 0% | -12% | 0 | -6%
Cc1cc(C)n(-c2nnc(N3CCN(c4ccc(F)cc4)CC3)nn2)n1 | -24% | 5% | -9% | -12 | 13µM*
COc1cccc(Nc2nc(-c3sc(NC(=O)c4ccccc4)nc3C)cs2)c1 | 32µM*[quencher] | 8% | -19% | 1 | 18µM*
Cc1ccc(SCCC(=O)N/N=C/c2cccnc2)cc1 | -3% | 3% | -3% | -32* | -4%
CCCCN(C)C(=O)c1ccc2c(c1)N(Cc1cccc(Cl)c1)C(=O)c1ccccc1S2=O (stereo not drawn) | -3% | 3% | -30% | / | -5%
CCCC12CN3CC(C)(CN(C1)C3c1ccc(CC)cc1)C2=O (stereo not drawn) | -3% | 2% | 5% | / | 1%
Cc1ccc(S(=O)(=O)Oc2cccc(/C=N/n3cnnc3)c2)cc1 | -6% | -9% | -5% | -21 | 0%
SMILES | Tau fluor counter | Tau fibril FP | USP1 inh | Coupling enz | Tau ThT inhib
Nc1ccc(-c2nc3ccc(N)cc3[nH]2)cc1 | ? | -1% | -27% | 0 | ?
O=C(NCCNC(=O)c1cc(OCC(F)(F)F)ccc1OCC(F)(F)F)Nc1cccc(C(F)(F)F)c1 | ? | 10µM* | -24% | -3 | -19%
c1ccc(CN=C2NN=C(c3cc4ccccc4o3)CS2)cc1 | -18% | -3% | 3% | -1 | ?
Cc1ccc(N2CC(O)(c3cccs3)[N+]3=C2CCCC3)cc1 (stereo not drawn) | 7% | 4% | -3% | 3 | 8%
CCOC(=O)C1=C(C)N(c2ccc(C)c(C)c2)C(=O)/C1=C\c1ccco1 | -26% | ? | -16% | 1 | 28µM*
COc1ccccc1NC(=O)NCc1cccn1Cc1ccccc1 | -20% | -3% | -27% | / | -2%
O=C(N/N=C/c1cc(Cl)cc([N+](=O)[O-])c1O)C1CC1 | -17% | 3% | -9% | 3 | 16µM*
COc1cccc(/C=N/NC(=O)c2cc3c(OC)c(OC)ccc3[nH]2)c1OC | ? | ? | -25% | -5 | 7.9µM*
CNS(=O)(=O)c1ccc(NC(=O)C2c3ccccc3Oc3ccccc32)cc1 | 1% | -14% | 0% | 0 | 14%
Cc1cc(C)c(Cn2c(=O)n(CCCCC(=O)NCc3ccccc3Cl)c(=O)c3ccccc32)c(C)c1 | -1% | -7% | -3% | / | 4%
COCCCNc1c2c3c(cccc3[nH]c1=O)C(=O)c1ccccc1-2 | ? | 2% | 4.5µM* | -19 | ?
Cn1ncc([N+](=O)[O-])c1C(=O)N/N=C/c1ccc(F)cc1 | 2% | 3% | -11% | 2 | -5%
Cc1ccc(NC(=S)Nc2cccc3cnccc23)cc1 | -14% | ? | -28% | -38* | ?
COc1ccc(OC)c(C(=O)c2c(C)oc3cc([N+](=O)[O-])c(O)c([N+](=O)[O-])c23)c1 | -25% | -6% | -21% | -18 | 13µM*
O=C1/C(=C/c2cccc([N+](=O)[O-])c2)CCc2ccccc21 | ? | -3% | -10% | 4 | 25µM*
CN(C)c1nc(NS(=O)(=O)c2ccc(Cl)cc2)nc(N(C)C)n1 | -1% | -3% | -2% | -32* | 2%
CCOC(=O)c1cc2c(=Cc3ccc(N(C)C)cc3)c3ccccc3n2[n+]1C | / | / | 16µM* | / | /
CCOC(=O)/C(=N/Nc1ccccc1)N1CCCc2ccccc21 | 6% | -2% | -1% | -29 | 12%
O=C(NN1C(=O)/C(=C/C=C/c2ccco2)SC1=S)c1ccccc1O | ? | ? | -16% | 4 | 7.1µM*
C(=N\Nc1nc2ccccc2s1)/c1ccc2c(c1)OCO2 | ? | 14% | -7% | 2 | ?
Cc1c(Cl)cccc1NC(=O)Nc1ccc2snnc2c1 | 10µM*[quencher] | 18µM* | -35% | / | ?
O=C1C=CC2=C3c4cc(O)c(O)cc4CC3(O)COC2=C1O (stereo not drawn) | 4µM*[quencher] | 7.9µM* | -22% | -38*! | 3.2µM*
Cc1c(/C=N/Nc2ccc(F)cc2)c(O)n(C)c(=O)c1C#N | -27% | ? | -20% | -23 | 14µM*
O=C(CSc1nnc(SCc2ccccc2)s1)N/N=C/c1c[nH]c2ccccc12 | ? | -4% | -24% | -7 | -5%
CCCNC(=S)Nc1ccc2nc(-c3ccccn3)c(-c3ccccn3)nc2c1 | -8% | 0% | -23% | -54* | -2%
COc1ccc(C(=O)/C=C/Nc2ccc([N+](=O)[O-])cc2C)cc1OC | ? | ? | -14% | 1 | 1.6µM*
